# HP1b chromo inh – blocks HP1-beta chromodomain binding to methylated histone tails; Potency, µM (series often up to 114 µM), for the others: at the top dose activity change, negative = inhibition, usual class: inhibitors; 390,000 compounds, 0.56% hits; AlphaScreen HP1-beta / biotin-H3K9me3 peptide binding; also: potency is read from the fitted curve at half-maximal effect; nearly all actives have a fitted effect of over 70% in size
#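 AlphaScreen: HP1-beta (50 nM) preformed 30 min with biotin-H3(1-18)K9me3 peptide (50 nM) in PBS pH 7.4, 0.01% Tween-20. Compound added for 30 min at RT, then streptavidin donor/nickel chelate acceptor beads (10 ug/mL) for 30 min.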
# PI5P4K alpha inh – blocks human PI5P4K alpha kinase activity. PI5P4Kalpha enzyme, ADP-Glo luminescence, 60 min; hits give low values. max response, %. 330,000 compounds, 1.2% hits; active = max response of -50% or lower; inconclusive = between -30% and -50%; inactive = -30% or higher; also: value at the top dose of about 77 µM; % is scaled to controls: 0 for no effect and ±100 for the full control effect
# Target sequence (P48426 whole entry, looked up): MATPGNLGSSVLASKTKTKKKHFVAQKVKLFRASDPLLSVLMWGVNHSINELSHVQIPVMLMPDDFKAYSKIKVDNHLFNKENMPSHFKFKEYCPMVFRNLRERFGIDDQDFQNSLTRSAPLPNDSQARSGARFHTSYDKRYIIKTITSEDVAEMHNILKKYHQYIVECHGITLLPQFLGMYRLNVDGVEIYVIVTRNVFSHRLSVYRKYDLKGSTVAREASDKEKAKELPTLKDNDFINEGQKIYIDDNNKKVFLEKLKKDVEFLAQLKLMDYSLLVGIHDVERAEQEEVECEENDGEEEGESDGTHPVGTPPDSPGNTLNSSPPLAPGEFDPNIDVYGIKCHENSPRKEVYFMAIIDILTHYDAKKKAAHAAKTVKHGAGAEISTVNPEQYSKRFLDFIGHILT
#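 Reactions run in 0.038 M HEPES pH 7.4, 0.28 mM EGTA, 0.1% CHAPS and 5% DMSO, with PI5P4Kalpha, substrate, compound and 5 microM ATP final, one hour at room temperature. Readout is ADP-Glo luminescence.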
# BAZ2B inh – blocks human BAZ2B; AID 504333; Q9UIF8; AlphaScreen BAZ2B-H3K14Ac peptide displacement; Potency, µM (doses to about 114 µM), inactives show at the top dose activity change, negative = inhibition, usual class: inhibitors; 360,000 compounds, 4.4% hits; also: potency is read from the fitted curve at half-maximal effect; % is scaled to controls: 0 for no effect and ±100 for the full control effect; nearly all actives have a fitted effect of over 60% in size
#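 Complex of BAZ2B and biotin-H3K14Ac (50 nM apiece) forms over 30 min at RT, then faces library compounds up to 110 uM for another 30 min; AlphaScreen beads added, 20 min dark incubation, luminescence read.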
# PLK1 PBD block – inhibitors of human PLK1 polo-box domain binding | Plk1 PBD binding of FITC phosphopeptide, fluorescence polarization | Potency, µM, without a hit: max response, negative = inhibition, actives largely listed as inhibitors | 360,000 compounds, 2.8% hits | P53350; also: potency is read from the fitted curve at half-maximal effect; series mostly up to about 57 µM; % is scaled to controls: 0 for no effect and ±100 for the full control effect; nearly all actives have a fitted effect of over 65% in size
# G9a block – blocks human histone lysine methyltransferase G9a; G9a H3K9 monomethylation, AlphaScreen, 2 h; Potency, µM (titrated, usually from 102 µM), for the others: at the top dose activity, negative = inhibition, usual class: inhibitors; 350,000 compounds, 8.8% hits; also: potency is read from the fitted curve at half-maximal effect; % is scaled to controls: 0 for no effect and ±100 for the full control effect; nearly all actives have a fitted effect of over 75% in size
#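 Readings reflect AlphaScreen signal from monomethyl-H3K9 antibody detection. HMT at 20 nM; substrate b-H3K9 500 nM; cofactor SAM 20 uM; 2 h RT reaction; compounds tested as titrations in qHTS with 15 min preincubation.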
# JMJD2A Tudor – blocks the human JMJD2A Tudor domain; O75164; AlphaScreen JMJD2A-Tudor / H3K4me3 peptide binding; Potency, µM (titrated, usually from 114 µM), for inactives: at the top dose activity change, negative = inhibition, hits mostly inhibitors; 390,000 compounds, 4.4% hits; also: potency is read from the fitted curve at half-maximal effect; % is scaled to controls: 0 for no effect and ±100 for the full control effect; nearly all actives have a fitted effect of over 50% in size
# Starred values were filed as active, the others as inactive; ? = inconclusive; · = no result shown; [ ] = remark or other dose. A selection: hits, their analogues and other compounds. The true share with any hit is near 12%. Unless noted, calls follow the shape of the dose curve; as a rule, active = well fitted curve in the direction sought with a large enough effect; inconclusive = small, poorly fitted or top-dose-only effect, or another doubt; inactive = no such curve, though single readings can be large; an effect the other way counts as inactive or inconclusive.
SMILES,HP1b chromo inh,PI5P4K alpha inh,BAZ2B inh,PLK1 PBD block,G9a block,JMJD2A Tudor
N#CCC(=O)NN,·,·,·,·,17%[12.7 µM],·
Oc1c(C(Nc2cccc(C(F)(F)F)c2)c2cccnc2)ccc2cccnc12 (configuration not stated),?,-13,20µM*,-21%,8.9µM*,56µM*
Cc1c(C)n(CCc2ccccc2)c2ncnc(NCCCN(C)C)c12,?,-1,45µM*,1%,-19%[2.33 µM],?
Cc1ccc(CSc2nc3c(c(=O)[nH]c(=O)n3C)n2CCC(C)C)cc1,25%,3,15%,-16%,0%,-14%
CCOC(=O)c1c(NC(=S)Nc2cccnc2)sc(C)c1C,12%,6,?,?,45µM*,-16%
CCn1c(C)cc(/C=C2/NC(=O)N(CC(=O)Nc3cccc(C)c3)C2=O)c1C,-13%,-10,-39%,-8%,45µM*,-29%
O=C(Nc1nc2c(s1)CN(Cc1ccccc1)CC2)C1CCCC1,15%,-8,?,4%,45µM*,-14%
Cc1ccc(-n2ncc(C(=O)Nc3ccc4c(c3)OCO4)c2C2CCN(C(=O)OC(C)(C)C)CC2)c(C)c1,-17%,·,?,·,?,32µM*
Cc1cc(C)nc(Nc2n[nH]c(COc3ccccc3)n2)n1,-3%,?,-3%,3.4µM*,0%[59 µM],32µM*
CC(CN(C)C)CN1c2ccccc2Sc2ccccc21 (configuration not stated),22%,0,-37%,-12%,?,-12%
CCOC(=O)c1ccc(N2C(=O)c3[nH]nc(-c4ccc(C)cc4)c3C2c2cccc(F)c2)cc1 (configuration not stated),9%,·,·,·,-35%[59 µM],-31%
CCc1nnc(NC(=O)c2cc(-c3ccncc3)nc3ccccc23)s1,53%,-2,-23%,-18%,?,-21%
O=C(COC(=O)c1nc(Cl)c(Cl)c(Cl)c1Cl)c1ccc[nH]1,29%,-20,-23%,-8%,14µM*,-17%
C[Si](C)(C)O[Si](C)(C)C,·,·,·,·,24%[59 µM],·
C1=CCC(CN2CCN(C3CCCCCC3)CC2)CC1 (configuration not stated),?,1,45µM*,1%,7.9µM*,1µM*
O=C1C2=C(CCCC2)C(=O)N1c1cccc(OCCBr)c1,45%,1,-6%,-5%,40µM*,6%[57.1 µM]
CC(Sc1nnc(-c2ccc(Cl)cc2Cl)n1Cc1ccccc1)C(=O)Nc1nccs1 (configuration not stated),?,-2,-7%,?,-38%[59 µM],79µM*
Cc1ccc(S(=O)(=O)Oc2ccccc2/C=N/O)cc1,35%,0,-5%,-1%,6%,-11%
Cc1nc(C)c(C(=O)C2=C(O)C(=O)N(CCN3CCOCC3)C2c2ccco2)s1 (configuration not stated),6%,-16,-30%,-5%,?,?
CSc1ccc(/C=N/NC(=O)CN2CCN(Cc3ccccc3Cl)CC2)cc1,13%,11,12%,-2%,6%,2%
COc1cccc(/C=C2/C(=O)NN(c3ccc(Br)cc3)C2=O)c1O,-21%,-7,?,7.5µM*,·,?
CCC[C@@H]1Cc2ccccc2N1C(C)=O,53%,8,-3%,-2%,8%[0.501 µM],-11%
COc1cc(NC(=O)C2=C(C)Nc3nnnn3C2c2ccc(SC)cc2)c(OC)cc1Cl (configuration not stated),0%,·,-26%,·,-33%[59 µM],?
CCCCn1c(NC(=O)CC)c(C#N)c2nc3ccccc3nc21,15%,4,0%,-6%,-35%[12.7 µM],?
CCOC(=O)c1sc(NC(=O)CCN2CC(C)OC(C)C2)c(C(=O)OCC)c1C (configuration not stated),·,·,-9%,·,45µM*,·
COc1ccc(OC)c(C(c2nnnn2C2CCCC2)N2CCc3ccccc3C2)c1 (configuration not stated),11%,16,?,-3%,?,-27%
CC(C)(C)c1cc(CCC(=O)NNC(=O)c2ccco2)cc(C(C)(C)C)c1O,53%,-7,?,-12%,24%[59 µM],-9%[57.1 µM]
Fc1ccc(C(c2ccc(F)cc2)N2CCN(C/C=C\c3ccccc3)CC2)cc1,·,·,·,·,-1%[21.5 µM],·
